Laboratory results taken from ChEMBL document CHEMBL3988442, “University of Dundee, Small-Polar-MMV Screening Library” (2021).
Screen size: about 66,000 compounds; about 960 (1.5%) showed an effect of 50% or more. The sample holds strong results, similar compounds and a random draw of the others, so the mix is not that of the screen.

Tested on: Trypanosoma brucei
Test: Trypanosoma brucei 72 hour study
Type: functional, organism-based
Design: scale not given: in the data most compounds retested in dose-response had high values

O=C(c1cc(-c2ccn(CC3CC3)n2)n2ccccc12)N1CCCO1
Percent Effect (30.3 µM, […]): -0.5665%

Cc1nn(C(C)C)c(C)c1S(=O)(=O)Nc1cccc(F)c1
Percent Effect (30 µM, 30.03 µM): -2.912%

COc1ccc(F)c(-c2ncccc2C(=O)N2C[C@H]3CC[C@@H]2C3)c1
Percent Effect (30 µM, 30.03 µM): -6.323%

O=C(NCCN1CCCC1)c1cc2c(s1)CCN2C(=O)c1ccccc1
Percent Effect (30.3 µM, […]): -8.761%

NC1(C(=O)NCC2CCCN(Cc3cccc4nonc34)C2)CCC1 (stereo not given)
Percent Effect (30 µM, 30.03 µM): 54.97%

CN(C)[C@@H]1CCN(C(=O)NC2CCCC2)[C@H]1Cc1cnn(C)c1.O=C(O)C(F)(F)F
Percent Effect (30 µM, 30.03 µM): -1.718%

O=C(Nc1cnccn1)[C@@H]1CCO[C@@H]2CCN(Cc3ccsc3)C[C@@H]21.O=C(O)C(F)(F)F
Percent Effect (30.3 µM, […]): -603.1%

CN(c1ccc(CNC(=O)c2ccc(O)nc2)cc1)C1CCCCC1
Percent Effect (30 µM, 30.03 µM): -19.08%

CC(C)c1ncc(-c2cc(C3CCC3)nc(N)c2C#N)cn1
Percent Effect (30 µM, 30.03 µM): 17.32%

Cc1ccc(C)c(CN(CC(N)=O)C(C)C)c1
Percent Effect (30 µM, 30.03 µM): -11.18%

Fc1ccc(CN2CCC(F)(F)C3(CCN(c4cnccn4)C3)C2)cc1.O=C(O)C(F)(F)F.O=C(O)C(F)(F)F (stereo not given)
Percent Effect (30.3 µM, […]): 93.17%

CCN1CCCC(O)(c2nc(C)c(CCOc3ccccc3F)s2)CC1 (stereo not given)
Percent Effect (30.3 µM, […]): -7.056%

CCN1CCN2CCCN(S(=O)(=O)c3ccc(C)cc3C)C2C1=O (stereo not given)
Percent Effect (30.3 µM, […]): 8.732%

CN(C)S(=O)(=O)c1cccc(CNc2cc(CO)ccc2Cl)c1
Percent Effect (30.3 µM, […]): 18.15%

O=C(NCCc1cccs1)[C@H]1CO[C@H]2CCN(C3CCC3)C[C@H]2C1.O=C(O)C(F)(F)F
Percent Effect (30.3 µM, […]): -77.19%

Cc1cnn(C2CN(Cc3noc(C4CC4)n3)C2)c1
Percent Effect (30.3 µM, […]): -128.4%

COc1ccc(-c2cc(CN)nc3ccnn23)cc1.Cl
Percent Effect (30.3 µM, […]): -10.95%

CC(C)(C)c1nc(CC(=O)NC2CCN(C3CC3)C2)cs1 (stereo not given)
Percent Effect (30.3 µM, […]): 99.7%

CO[C@H]1CN(C(C)C)C[C@@H]1NC(=O)Nc1ccc2oc(C)cc2c1
Percent Effect (30 µM, 30.03 µM): -77.41%

O=C(CCNCc1cc(O)c2cc(F)ccc2n1)N1CCCC1
Percent Effect (30 µM, 30.03 µM): -42.31%

O=C(O)C(F)(F)F.c1cncc(N2CCOCC3(CCCN(c4nncs4)C3)C2)c1 (stereo not given)
Percent Effect (30.3 µM, […]): 1.277%

Fc1cccc(N2CCCC3(CN(Cc4ccccn4)CCO3)C2)c1.O=C(O)C(F)(F)F.O=C(O)C(F)(F)F.O=C(O)C(F)(F)F (stereo not given)
Percent Effect (30.3 µM, […]): 1.036%

CN1CCC(NC(=O)Cc2csc(C(C)(C)C)n2)CC1
Percent Effect (30.3 µM, […]): 4.768%

Cc1cc(CN2CCC(CNS(=O)(=O)c3ccc(Br)s3)CC2)c(C)o1
Percent Effect (30.3 µM, […]): 55.92%

CCN1CCC2(C1)CN(S(=O)(=O)c1cn(C)cn1)C2.O=C(O)C(F)(F)F.O=C(O)C(F)(F)F
Percent Effect (30.3 µM, […]): -6.671%

CNC(=O)[C@@H]1C[C@H]2CN(C(=O)c3ccco3)C[C@H]2N1C(C)C.O=C(O)C(F)(F)F
Percent Effect (30.3 µM, […]): -12.88%

Cc1cc(C)c2cc(CNCC3CCCO3)c3nn(C)c(=O)n3c2c1 (stereo not given)
Percent Effect (30.3 µM, […]): 73.49%

Cc1nc(CN2CCCC(CCc3ccccc3C(F)(F)F)C2)co1 (stereo not given)
Percent Effect (30.3 µM, […]): 52.02%

O=C(c1ccc[nH]1)N1CCn2cc(Cn3cncn3)nc2C1
Percent Effect (30 µM, 30.03 µM): -19.87%

O=c1c(CN2CCCCCC2)coc(O)c1CN1CCCCCC1
Percent Effect (30 µM, 30.03 µM): 14.22%

CCOCCCNCc1cc2c(C)cc(C)cc2n2c(=O)n(C)nc12
Percent Effect (30.3 µM, […]): 2.995%

CN(Cc1ccco1)C1COC2(CCN(Cc3nccs3)CC2)C1.O=C(O)C(F)(F)F.O=C(O)C(F)(F)F (stereo not given)
Percent Effect (30.3 µM, […]): -7.244%

Cc1nnc(CN2CCCC(CCc3ccccc3C(F)(F)F)C2)o1 (stereo not given)
Percent Effect (30.3 µM, […]): 32.35%

COC1COC2(CCN(C(=O)c3ccccc3F)CC2)C1 (stereo not given)
Percent Effect (30.3 µM, […]): -57.28%

O=C(O)C(F)(F)F.O=C(O)C(F)(F)F.c1cncc(N2CCCC3(CCN(CCN4CCCC4)CC3)C2)c1
Percent Effect (30.3 µM, […]): -7.746%

CC1(C)CC(N(Cc2ccccc2)Cc2c[nH]cn2)CC(C)(C)N1.O=C(O)CC(O)(CC(=O)O)C(=O)O
Percent Effect (30.3 µM, […]): 9.903%

CCC1(O)CCCN(c2ncnc3c2c(C)nn3C)C1 (stereo not given)
Percent Effect (30 µM, 30.03 µM): 27.55%

Cc1ccc(C)c(-n2cc(CN3CCOCC3)c(-c3ccccc3)n2)c1
Percent Effect (30.3 µM, […]): 5.174%

Cc1ccc(O[C@@H]2C[C@H]3CN(C(=O)c4cccnc4)CCN3C2)cc1.O=C(O)C(F)(F)F.O=C(O)C(F)(F)F
Percent Effect (30 µM, 30.03 µM): 12.8%

CCCc1cncnc1N1CCC(NCCc2ccc(O)cc2)CC1
Percent Effect (30 µM, 30.03 µM): -6.649%

Cc1cc(C)n(CC2CN(Cc3nc4ccccc4s3)CCO2)n1 (stereo not given)
Percent Effect (30.3 µM, […]): 18.1%

CNC(=O)CN1CCOCC2(C1)CN(C(=O)C(C)C)CCO2.O=C(O)C(F)(F)F (stereo not given)
Percent Effect (30 µM, 30.03 µM): -6.033%

CCCC(=O)N(CCCN1CCOCC1)c1nc2c(C)c(C)ccc2s1.Cl
Percent Effect (30.3 µM, […]): 27.33%

Cc1cc(C)c2cc(CNC3CCCCC3)c3nn(C)c(=O)n3c2c1
Percent Effect (30.3 µM, […]): 100.6%

Cc1ccc2c(c1)nc1n2[C@@H](CNC(=O)c2cncnc2)COC1
Percent Effect (30.3 µM, […]): -3.868%

CCN(CC)S(=O)(=O)c1ccc(CCC(=O)NCc2cc(C)on2)cc1
Percent Effect (30.3 µM, […]): -181.3%

CC[C@H](C)[C@H](N)C(=O)N1CC(=O)c2sc(NCc3ccccc3)nc2C1
Percent Effect (30.3 µM, […]): 35.54%

CN1CCN(C(=O)C2CCN(c3cccnn3)C2)CC1 (stereo not given)
Percent Effect (30.3 µM, […]): 1.766%

Cc1ccc(-c2cc(-c3c(C)nn(CCO)c3C)c(C#N)c(N)n2)cc1
Percent Effect (30.3 µM, […]): 33.48%

CSc1ccc(-c2nc(CN3CCC(NC(C)=O)CC3)c(C)o2)cc1
Percent Effect (30 µM, 30.03 µM): 23.08%

Cl.Cn1ncc2c1CCCC2NCc1cccc(F)c1 (stereo not given)
Percent Effect (30.3 µM, […]): -9.663%

Cc1ccc(C(=O)N2CCCCC2CNC(N)=O)cc1F (stereo not given)
Percent Effect (30.3 µM, […]): 53.34%

COCCN1CCC(CNC(=O)CCc2cc(F)ccc2F)C1 (stereo not given)
Percent Effect (30 µM, 30.03 µM): -4.617%

CS(=O)(=O)N1Cc2ccccc2C2(CCN(C(=O)c3ccno3)CC2)C1
Percent Effect (30.3 µM, […]): -25.32%

Cc1occc1C(=O)NCC(=O)N(C)CCCOc1ccc(F)cc1
Percent Effect (30 µM, 30.03 µM): 95.62%

O=C(CO)N1CCC(CCc2ccnc(Nc3cnccn3)c2)CC1
Percent Effect (30.3 µM, […]): 12.44%

Cl.Cl.O=C([C@H]1CCCN1)N1CC2(CCNCC2)c2cc(Cl)ccc21
Percent Effect (30.3 µM, […]): 11.24%

Nc1ncc(-c2ccc(C(F)(F)F)cc2)c(C2CCCNC2)n1 (stereo not given)
Percent Effect (30.3 µM, […]): 90.9%

COCCCNC(=O)NCc1cccn1Cc1ccccc1C
Percent Effect (30 µM, 30.03 µM): -24.61%

Cn1cccc1C(=O)N1C[C@H]2CN(Cc3cccc(F)c3)C[C@H]2C1.O=C(O)C(F)(F)F
Percent Effect (30.3 µM, […]): -14.05%

Cl.Cl.Cn1nc(C2CNCCO2)cc1CCOc1ccc(Cl)cc1 (stereo not given)
Percent Effect (30.3 µM, […]): 53.46%

COc1cccc(C2CCCN2Cc2nnnn2C2CC2)c1 (stereo not given)
Percent Effect (30 µM, 30.03 µM): 7.439%

Cc1cc2c(=O)n3c(nc2s1)CCN(C(=O)c1nn(C)cc1Cl)CC3
Percent Effect (30.3 µM, […]): -11.28%

CC1=CC[C@@H]2CN(C(=O)c3ccc(-c4nnn(C)n4)cc3)C[C@@H]2C1
Percent Effect (30 µM, 30.03 µM): 59.61%

Cc1n[nH]cc1CNC1(c2ccc(F)cc2)CCCC1
Percent Effect (30.3 µM, […]): -110.9%

Cc1cc(N(C)C)cc(C2CCN(S(=O)(=O)c3cccnc3)C2)n1 (stereo not given)
Percent Effect (30.3 µM, […]): -0.05808%

Cn1cc(-c2csc(N3CCCCCC3)n2)cn1
Percent Effect (30 µM, 30.03 µM): 99.99%

CCCN1CCC(NC(=O)c2ccc(F)cc2I)CC1
Percent Effect (30 µM, 30.03 µM): 80.53%

Cl.OC1(Cn2ccc3ncccc32)CCN(Cc2ccccc2F)CC1
Percent Effect (30.3 µM, […]): 12.85%

CC(C)Cc1ncc2c(n1)CN(c1nccc(NC(C)C)n1)C2
Percent Effect (30 µM, 30.03 µM): 89.54%

COc1cc(C)c(C)cc1S(=O)(=O)NCC(O)c1cccn1C (stereo not given)
Percent Effect (30.3 µM, […]): 93.04%

Cc1ccoc1-c1nnc(CNC2CCCN(c3cccnn3)C2)o1 (stereo not given)
Percent Effect (30.3 µM, […]): 3.988%

CN(CCN1CCOCC1)C(=O)CCc1cccc(Cl)c1
Percent Effect (30 µM, 30.03 µM): 2.26%

COc1ccc(C)cc1NC(=O)Nc1cnc(N2CCOCC2)nc1
Percent Effect (30 µM, 30.03 µM): -0.7377%

CCOC(=O)C1(Cc2ccccc2)CCCN(Cc2nccn2CC)C1 (stereo not given)
Percent Effect (30.3 µM, […]): 95.74%

Cc1cc(C)c(C#N)c(NCCn2cnnc2C(C)C)n1
Percent Effect (30 µM, 30.03 µM): -40.75%

Cc1nc(-c2ccc(F)c(F)c2)cc(C2CCNCC2)n1.Cl
Percent Effect (30.3 µM, […]): 101.1%

CO[C@H]1CN(C(C)C)C[C@@H]1NC(=O)Nc1cccc(SC)c1
Percent Effect (30 µM, 30.03 µM): -47.34%

Cc1cnc(N2CCc3c(CN(C)Cc4ccco4)cncc3C2)nc1
Percent Effect (30.3 µM, […]): 5.943%

Cc1cc(C)n(CC2CN(c3nnc(C)c(C)c3C#N)CCO2)n1 (stereo not given)
Percent Effect (30.3 µM, […]): 5.324%

CN(c1ncc(C(=O)Nc2ccccc2)c(N)n1)C1CCCCC1
Percent Effect (30.3 µM, […]): 1.024%

CCN1CCC(NC(=O)c2ccc(F)cc2I)CC1
Percent Effect (30 µM, 30.03 µM): 29.33%

Cc1nc(CN2CCCC(NCc3ccc(Cl)s3)C2)no1 (stereo not given)
Percent Effect (30.3 µM, […]): -4.21%
Percent Effect (10 mM, 10 mM as filed; unlikely as a test dose): -21.78%

Cc1nc(CCNC2CCN(Cc3ccccc3)C2)sc1C (stereo not given)
Percent Effect (30.3 µM, […]): -17.04%

Cc1nc(CN2CCCC(NCc3cccc4ccccc34)C2)no1 (stereo not given)
Percent Effect (30.3 µM, […]): -31.57%
Percent Effect (10 mM, 10 mM as filed; unlikely as a test dose): -42.23%

Cc1nc(CN2CCCC(NCc3nc4ccccc4s3)C2)no1 (stereo not given)
Percent Effect (30.3 µM, […]): 74.19%
Percent Effect (10 mM, 10 mM as filed; unlikely as a test dose): 66.41%

Cc1nc(CN2CCCC(NCc3cnc(C(C)(C)C)s3)C2)no1 (stereo not given)
Percent Effect (30.3 µM, […]): -11.81%

CCc1csc(CNC2CCN(Cc3ccccc3)C2)n1 (stereo not given)
Percent Effect (30.3 µM, […]): -9.701%

Cc1nc(CNC2CCN(Cc3ccccc3)C2)sc1C (stereo not given)
Percent Effect (30.3 µM, […]): 100.1%

Cc1nc(CN2CCCC(NCc3ccsc3)C2)no1 (stereo not given)
Percent Effect (30 µM, 30.03 µM): -22.48%

Cc1nc(CN2CCCC(NCc3csc(C(C)(C)C)n3)C2)no1 (stereo not given)
Percent Effect (30.3 µM, […]): 71.04%
Percent Effect (10 mM, 10 mM as filed; unlikely as a test dose): -25.98%
